Compound activity: PubChem BioAssay, several laboratories
dFosB act – activators of delta FosB homodimer, primary screen, biochemical, fluorescence polarization, TAMRA-CDK5 oligo, single point | Protein FosB (Mus musculus), P13346 | purified delta FosB; percent of positive-control signal above neutral wells | activation, % at 25 µM | actives 0.99% (n = 340,000) | AID 493131, 2011;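 active means mean activation above about 17%, with every replicate also reaching it, limit read from the data, passing the limit was not always enough; inconclusive means only one of the two conditions met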
Target sequence (P13346 whole entry, looked up): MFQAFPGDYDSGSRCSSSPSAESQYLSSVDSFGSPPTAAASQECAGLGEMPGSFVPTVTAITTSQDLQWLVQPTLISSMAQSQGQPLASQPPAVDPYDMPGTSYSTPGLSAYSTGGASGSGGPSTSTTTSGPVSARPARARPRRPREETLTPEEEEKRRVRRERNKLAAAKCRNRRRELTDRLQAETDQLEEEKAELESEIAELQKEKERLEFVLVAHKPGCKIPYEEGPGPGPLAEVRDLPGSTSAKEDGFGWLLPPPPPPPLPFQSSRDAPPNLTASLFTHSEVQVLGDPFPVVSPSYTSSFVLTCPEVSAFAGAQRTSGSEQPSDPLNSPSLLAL
CR mimetic SO – reduction of superoxide in aged yeast, primary screen, HTS. S. cerevisiae aged cells, superoxide DHE fluorescence; stronger effect = lower value. actives 0.18% (n = 330,000). superoxide response (% of plate mean), % at 10 µM. AID 2690, 2010;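 active means superoxide response under a set limit, about three screen SD below normal, cut at about 65% in these data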;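 further: yeast aged for seven days with compound at 30 °C before DHE staining; 100% = average MFI of all compound-treated wells on the plate with controls excluded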
UBC13 inh – UBC13 polyubiquitin chain formation inhibitors, primary screen, biochemical, TR-FRET, uHTS | inhibition, % at 20 µM | actives 0.47% (n = 330,000) | AID 485273, 2010; in the data active means inhibition above about 45%, passing the limit was not always enough; inconclusive means no clear call, values can overlap the other calls
Target sequence (P61088 whole entry, looked up): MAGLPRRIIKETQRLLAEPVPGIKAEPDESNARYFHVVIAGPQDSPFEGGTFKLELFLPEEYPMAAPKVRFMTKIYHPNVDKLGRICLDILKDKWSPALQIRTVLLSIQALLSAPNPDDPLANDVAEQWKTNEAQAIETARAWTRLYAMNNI
NALP1 yeast inh – NALP1 inflammasome inhibitors in reconstituted yeast, colorimetric, S. cerevisiae, triplicate retest; inhibition, % at 10 µM; AID 2071, 2009; actives 0.61% (n = 280,000); S. cerevisiae NALP1/ASC/caspase-1 growth, X-gal OD620, 72 h; in the data active means inhibition mostly above about 24%, no sharp cut-off; inactive means mostly below about 32%
NR3A LBD binder – binders of NR3A ligand-binding domain, primary screen, biophysical, differential scanning fluorimetry, uHTS. Tm shift relative to glycine control, % at 25 µM. actives 2.5% (n = 340,000). NR3A LBD differential scanning fluorimetry, Tm shift; 0% = protein alone, 100% = glycine-bound protein. Glutamate receptor ionotropic, NMDA 3A (GRIN3A) ligand-binding domain. AID 1259313, 2017;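 active means melting temperature shift of at least 10% of the positive control shift, at one fixed dose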
An asterisk follows results filed as active; ? = inconclusive; . = no result shown. Most compounds without a hit are left out; they make up all but 4.3% or so of the library.

SMILES	dFosB act	CR mimetic SO	UBC13 inh	NALP1 yeast inh	NR3A LBD binder
Nc1nc(Nc2cccc(F)c2)nc2ccccc12	-1	93	4	14	26*
COc1cc(OC)cc(-c2nc3ccccc3c(=O)n2OC(=O)c2ccc(C)c(C)c2)c1	-9	109	-5	29	1
CC1CCCCC1NC(=O)CCCn1c(=S)[nH]c2ccccc2c1=O (stereo unspecified)	3	98	-9	-11	-1
Cc1nn(C)c(C)c1/C=N/NC(=O)C(C)(C)Oc1ccc(Cl)cc1	-10	120	5	5	2
COc1cccc(/C=C2\SC(=S)N(CCC(=O)NNC(=O)c3ccccc3OC)C2=O)c1	4	87	-8	-10	-3
Cc1ccccc1Oc1ccc2c(c1)[C@@H]1C[C@H](N(C)C(=O)c3ccc(C#N)cc3)[C@H]([C@H](C)O)C(=O)N1CC2	-12	.	.	.	-2
CN1CCN(CC(=O)N(Cc2c(C#N)c3ccccc3n2C)c2ccccc2)CC1	-1	80	8	30*	1
COC(=O)CN(c1ccc(OC)cc1)S(=O)(=O)c1ccc(OC)c(OC)c1	-5	109	-4	.	1
CCCCCCCCCCC(=O)NNC(=O)c1c(O)c2ccccc2n(CC)c1=O	.	104	-1	-1	.
COC(=O)C1=C(NC(=O)COc2ccc(Cl)cc2Cl)CCS1	-3	96	-6	14	15*
CC(=O)Nc1ccc(NC(=O)CSc2nnc(NC(=O)C3CC(=O)N(c4ccc(F)cc4)C3)s2)cc1 (stereo unspecified)	-6	89	-20	6	-1
CCOC(=O)c1cnc2c(C(=O)OCC)cnn2c1N	.	94	4	38*	3
CS(=O)(=O)N(CC(=O)N1CCc2ccccc2C1)c1cccc(F)c1	-3	102	4	13	2
COCc1ccc(C(=O)N2CCCCC2C(=O)Nc2ccc(-n3nc(C)cc3C)cc2)o1 (stereo unspecified)	-3	93	-3	6	2
O=C(N/N=C/c1c[nH]c2ccccc12)C1CC1(c1ccccc1)c1ccccc1 (stereo unspecified)	-4	114	4	20	13*
Cc1ccc(CNC(=O)C2CSC3(C)CCC(=O)N23)cc1 (stereo unspecified)	-6	94	0	.	-4
Cc1cc(C)n(-c2nc3ccccc3s2)n1	-4	95	4	-16	0
COc1cc2cc(CN(Cc3cccs3)C(=S)Nc3ccc(C)cc3)c(=O)[nH]c2cc1OC	?	92	2	3	12*
CCOC(=O)c1ccc(NC(=S)N2CCSC2c2ccc(Br)cc2)cc1 (stereo unspecified)	-4	113	9	13	18*
COc1cc(C2SCC(=O)N2c2c(C)n(C)n(-c3ccccc3)c2=O)ccc1O (stereo unspecified)	0	106	-7	38*	1
O=C(CSc1nnnn1-c1ccccc1)Nc1ncc(Cc2cc(Cl)ccc2Cl)s1	11	92	-26	4	-3
O=c1c2oc3ccccc3c2[nH]c(=S)n1-c1ccccc1	-1	93	?	5	0
CNC(=O)c1ccc(NC(=O)/C=C/c2cccc(F)c2)cc1	3	106	-10	-13	14*
COc1cc(CNC2CCCC2)cc(Br)c1OCC(=O)Nc1ccccc1C	-1	95	7	-4	-2
CC(CN1CCOCC1)OC(=O)CCc1ccccc1 (stereo unspecified)	3	110	-2	4	2
SMILES	dFosB act	CR mimetic SO	UBC13 inh	NALP1 yeast inh	NR3A LBD binder
CC(=O)CSc1nc(-c2cccs2)c(C#N)c(=O)[nH]1	1	.	25	36*	-1
Cc1ccc(NC(=S)NCC2CCCO2)cc1C (stereo unspecified)	1	98	-1	4	-3
C(=C\c1nc(N2CCCCCC2)c2ccccc2n1)/c1ccccc1	-11	110	26	57*	-8
N#C/C(=C\c1ccc(-c2ccccc2)cc1)c1nc(-c2ccco2)cs1	-5	112	-5	34	28*
CCn1c(SCC(=O)N2CCc3ccccc32)nnc1-c1c[nH]c2ccccc12	3	100	8	8	-6
CCOC(=O)C1=C(C)c2ccccc2N(S(=O)(=O)C(F)(F)F)C1C(=O)OCC (stereo unspecified)	-2	87	.	.	1
COc1ccc(OC(=O)CCc2c[nH]c3ccccc23)cc1	-2	77	6	-1	-9
COc1ccc(/C=N/NC(=O)CCCOc2ccc(Cl)cc2Cl)cc1[N+](=O)[O-]	-5	108	22	-2	12*
CCOC(=O)Cc1csc(N/C(=N/S(=O)(=O)c2cc(Br)ccc2OCC)c2ccccc2)n1	-4	99	-4	42	-12
Cc1cc(NC(=O)c2oc3ccccc3c2C)ccc1-n1cnnn1	-25	99	8	8	23*
CC(=O)N(C)c1ccc(OCC(O)Cn2c(C)nc3ccccc32)cc1 (stereo unspecified)	1	103	19	0	1
CN1CCN(c2ccccc2NC(=O)c2ccc(-c3ccccc3[N+](=O)[O-])o2)CC1	-3	106	-15	6	-2
C[C@H]1[C@@H](OC(=O)CCC(=O)O)O[C@@H]2OC3(C)CC[C@H]4[C@H](C)CC[C@@H]1[C@@]24OO3	.	104	.	.	.
Cc1ccc(Nc2nnc(SCC(=O)Nc3cccc(S(=O)(=O)N4CCCCC4)c3)s2)cc1	-7	97	-11	24	18*
CCOc1ccc(CCNC(=O)C2CC(C)=CCC2C(=O)O)cc1OCC (stereo unspecified)	3	95	-4	2	-1
Cc1ccc(NC(=O)c2ccc3c(c2)OCO3)cc1Cl	-7	99	-10	17	17*
CC(=O)O/N=C/c1c(N2CCOCC2)n(C)c2ccccc12	-6	108	7	29*	-4
CCCCn1c(N)c(N(CC)C(=O)c2ccccc2F)c(=O)[nH]c1=O	8	108	5	23	2
Cc1ccccc1-c1nc(-c2ccc(NC(=O)c3ccc(Br)o3)cc2)no1	-6	126	5	21	29*
O=C(CCCC(=O)OCC(=O)c1ccc(Cl)cc1)NC1CCCCC1	-2	106	5	2	0
O=C(/C=C/c1cccc([N+](=O)[O-])c1)c1ccc2c(c1)OCCO2	-5	102	9	40*	-3
O=C(NCc1ccc(F)cc1)c1cc(S(=O)(=O)N2CCCCC2)ccc1N1CCOCC1	-12	96	5	.	0
COc1cccc(-c2nc(C#N)c(N3CCN(C(=O)c4ccco4)CC3)o2)c1	-3	99	16	12	11*
COc1cccc(Nc2nn3c(=O)c4ccccc4nc3s2)c1	15	81	4	.	23*
Cc1ccc(SC(C)C(=O)N2CCC(C(N)=O)CC2)cc1 (stereo unspecified)	0	99	16	3	-1
